IL-1B inflam inh = inflammasome signaling inhibition, IL-1 beta readout | THP-1 LPS/ATP IL-1B secretion, AlphaLISA, 16 h; hits give low values | activity change, % at 57.5 µM | actives 4.7% (n = 360,000) | AID 743279; in the data active = activity change below about -50%; inconclusive = mostly about -30% to -49%
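THP-1 cells pretreated 1 hr with compounds (up to 57.5 uM final), then stimulated with LPS (250 ng/mL final) plus ATP (1.25 mM final); secreted IL-1B measured by AlphaLISA after 16 hr, decreased signal indicating inhibition.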
HT1080 IDH1KD tx = HT-1080 IDH1 knockdown cell toxicity (counter line); HT-1080 IDH1 knockdown viability, ATP luminescence, 48 h; Potency, µM (top dose mostly 46.1 µM), for inactives: at the highest dose activity, negative = toxicity, usual class: cytotoxic; actives 2% (n = 360,000);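 also: potency is read from the fitted curve at half-maximal effect; 0% = DMSO wells and -100% = cell-free medium wells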
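Using the IDH1-knockdown HT-1080 line run in the same batch and compound series as the NT line, viability after 48 h at 37 °C was determined by CellTiter-Glo luminescence and expressed as % activity.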
DT40 TDP1 CPT = growth inhibition of DT40 Tdp1-/-;hTDP1 cells with camptothecin (screen for TDP1 inhibitors); AID 686979; actives 12% (n = 420,000); Potency, µM (series often up to 46.2 µM), for inactives: at the highest dose activity change, negative = growth inhibition, actives largely listed as inhibitors; chicken DT40 Tdp1-/-;hTDP1 cells + 20 nM CPT, ATP luminescence, 48 h; also: potency is read from the fitted curve at half-maximal effect; nearly all actives have a fitted effect of over 55% in size
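Cell growth measured by CellTiter-Glo luminescence after a minimum 48 h, 37 C compound exposure with 20 nM CPT in Tdp1-knockout DT40 cells stably expressing hTDP1, seeded 400/well; qHTS titration format.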
HT1080NT lethal = kills 2HG-producing HT-1080-NT fibrosarcoma cells | actives 1.6% (n = 360,000) | HT-1080-NT fibrosarcoma viability, CellTiter-Glo ATP luminescence, 48 h | Potency, µM (top dose mostly 46.1 µM), without a hit: top-dose activity, negative = less viability, most hits filed as cytotoxic;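 also: NT is the 2HG producing partner of a matched IDH1 knockdown line; potency is read from the fitted curve at half-maximal effect; 0% = DMSO-treated cells and -100% = media-only wells without cells; nearly all actives have a fitted effect of over 55% in size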
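Viability by CellTiter-Glo luminescence after 48 h compound exposure at 37C of HT-1080-NT cells (750/well, RPMI, 5% FBS). % activity scaled between DMSO wells and medium-only wells, then curve-fitted and categorized by curve class.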
ELG1 repair inh = inhibitors of ELG1-dependent DNA repair in HEK293T cells. HEK293T ELG1-luciferase reporter, luminescence, 16 h; DNA damage induced by 5-fluorouridine. Potency, µM (top dose mostly 46.1 µM), for inactives: top-dose activity change, negative = inhibition, usual class: inhibitors. actives 2.3% (n = 330,000). AID 504467; also: potency is read from the fitted curve at half-maximal effect; nearly all actives have a fitted effect of over 55% in size
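5-Fluorouridine DNA damage + compound/DMSO, 2,000 cells/well, 16 h, 37 °C/5% CO2. ONE-Glo, 30 min RT, luminescence. Readout = decrease in reporter signal.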
TDP1 cell noCPT = qHTS for Inhibitors of human tyrosyl-DNA phosphodiesterase 1 (TDP1): qHTS in cells in absence of CPT | Potency, µM (titrated, usually from 46.2 µM), for the others: at the top dose activity change, negative = growth inhibition, usual class: inhibitors | DT40 Tdp1-/- hTDP1 cells, no CPT, ATP luminescence, 48 h | actives 15% (n = 420,000); also: potency is read from the fitted curve at half-maximal effect; nearly all actives have a fitted effect of over 55% in size
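DT40 Tdp1-/-;hTDP1 cells, no CPT (DMSO vehicle only), 400 cells/well; compounds pin-transferred; ≥48 hr, 37 °C; CellTiter-Glo 30 min RT dark, luminescence read.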
The depositor's hits bear a star; ? = inconclusive; / = not tested or not shown; [ ] = dose if it differs, or a comment. Rows were chosen to be rich in hits. Some 19% of all compounds tested hit in one or more screens of this group. Unless noted, calls follow the shape of the dose curve; as a rule, active = well fitted curve in the direction sought with a large enough effect; inconclusive = small, poorly fitted or top-dose-only effect, or another doubt; inactive = no such curve, though single readings can be large; an effect the other way counts as inactive or inconclusive. Unless noted, % is scaled to controls: 0 for no effect and ±100 for the full control effect.

SMILES | IL-1B inflam inh | HT1080 IDH1KD tx | DT40 TDP1 CPT | HT1080NT lethal | ELG1 repair inh | TDP1 cell noCPT
O=C(NCCc1ccccc1)C1Cc2c(-c3ccccc3Oc3ccccc3)ccnc2O1 (centres undefined) | -29 | ? | 16µM* | ? | / | ?
CC(C)NC(=O)c1cc(-c2ccco2)nn1-c1ccc(Cl)cc1 | 23 | -15% | ? | -3% | -16% | ?
COC(=O)[C@]12CCCCC=C1N(Cc1ccccc1)C(=O)[C@H](CC(=O)NCc1cccc(C(F)(F)F)c1)C2 | -18 | ? | ? | ? | / | ?
CC(C)(C)c1ccc(-c2nc3c(C#N)c(-c4ccc5c(c4)OCO5)ccn3n2)cc1 | 41 | 1% | 18µM* | -1% | 5% | 13µM*
O=C(c1ccco1)N(Cc1cccnc1)c1nc2ccc(F)cc2s1 | / | / | 6% | / | / | -11%
CCCCn1c(N)c(N(Cc2ccccc2OC)C(=O)c2sccc2C)c(=O)[nH]c1=O | -2 | -1% | 1% | -1% | 14% | -9%
Nc1ccc(Oc2ccc3nc(-c4ccccc4)c(-c4ccccc4)nc3c2)cc1 | -58* | -7% | ? | -10% | 3% | 21µM*
CCCCn1c(-c2cccc3ccccc23)nc2cc3[nH]c(=O)c(C(C)C)nc3cc21 | -13 | -7% | ? | -29% | -9% | 16µM*
N#CCCn1c(=O)cnc2cnc(Oc3cccc(Cl)c3)nc21 | / | / | 11% | / | / | -9%
COc1ccc(C(=O)C2CCCN(Cc3cn(C)nc3-c3ccccc3)C2)cc1F (centres undefined) | -15 | -12% | ? | -12% | -12% | 26µM*
C=C1C(=O)O[C@@H]2[C@H]3O[C@]3(C)CC/C=C(\C)CC[C@@H]12 | -110* | 18µM* | 4.6µM* | 9.2µM* | / | 5.2µM*
COCCCNC(=O)c1oc2ccc(S(=O)(=O)N(C)C3CCCCC3)cc2c1C | -8 | -10% | ? | 3% | -29% | ?
COc1ccc(CNC(=O)C[C@H]2C[C@H](C(=O)N3CCCCC3)[C@@]3(CCc4ccccc4)c4[nH]c5cc(-c6ccco6)ccc5c4CCN3C2=O)cc1OC | -24 | 0% | ? | 4% | ? | ?
CCOC(=O)c1[nH]c2ccc(OC)cc2c1NC(=O)CN1CCSCC1 | -7 | 17% | -5% | 17% | ? | -27%
COc1ccccc1C(C[N+](=O)[O-])c1c(N)n(C)c(=O)n(C)c1=O (centres undefined) | -58* | ? | 3.7µM* | ? | ? | 2.3µM*
CCc1ccc(C(=O)c2cn(CC(=O)Nc3cccc(OC)c3)c3ccc(OC)cc3c2=O)cc1 | / | / | ? | / | / | 23µM*
CCOC(=O)[C@]12CCC=C1N(Cc1ccc(Cl)cc1Cl)C(=O)[C@H](CC(=O)N1CCN(C(=O)c3ccco3)CC1)C2 | ? | ? | 16µM* | -13% | / | 16µM*
C[C@@]12CCC(O)C[C@H]1CCc1ccccc12 (some centres undefined) | / | / | 7% | / | / | -15%
c1ccc(OCc2nn3c(Cn4nnc5ccccc54)nnc3s2)cc1 | -5 | -8% | 16µM* | -4% | 4% | 21µM*
O=C(Nc1cccc(OC(F)(F)F)c1)C1Cc2c(-c3ccccc3Oc3ccccc3)ccnc2O1 (centres undefined) | -11 | ? | ? | ? | / | ?
COc1cc(C=CC(=O)OCC=Cc2ccc3c(c2)OCO3)cc(OC)c1OC | -9 | -2% | ? | 0% | / | ?
COc1ccc(/C=C/C(=O)Nc2c(C)nn(C)c2C)cc1COc1ccc(Cl)cc1Br | ? | -7% | 18µM* | 24% | ? | ?
CCOc1c(CNCCSc2nnnn2C)cccc1OC | / | / | -2% | / | / | 5%
CN(NC1OC(=O)c2ccccc21)c1ccc(Cl)cc1[N+](=O)[O-] (centres undefined) | 9 | -18% | 2% | -2% | ? | 5%
CC(=O)Nc1ccc(N(C(=O)c2ccco2)C(C(=O)NC2CCCC2)c2ccc(N3CCOCC3)cc2)cc1 (centres undefined) | -8 | -5% | 2% | 4% | -10% | -19%
SMILES | IL-1B inflam inh | HT1080 IDH1KD tx | DT40 TDP1 CPT | HT1080NT lethal | ELG1 repair inh | TDP1 cell noCPT
COc1ccc(CNc2cc(-c3ccccc3CN(C)C)ncn2)c(OC)c1 | / | / | -24% | / | / | ?
CON(C)S(=O)(=O)c1cccc(C(=O)Oc2ccc(N(C)S(=O)(=O)c3ccccc3)cc2)c1 | -3 | 6% | -8% | 3% | 0% | -7%
CCCNC(=O)c1cc(Cl)c(NC(=O)C2=C(C)OCCS2)cc1OC | -53* | -13% | ? | -4% | -28% | ?
CC(C)OCCCNC(=O)c1c2c(nc3ccccc13)C(=O)N(C1CCCCC1)C2 | / | / | -22% | / | / | -23%
COc1ccc(NC(=O)CCCN2C(=O)C3CC=CCC3C2=O)cc1 (centres undefined) | 0 | ? | -8% | ? | ? | -7%
CCOC(=O)CCCCCC(=O)Nc1ccc2c(c1)CC(=O)N([C@@H](C)CO)C[C@H](C)[C@@H](CN(C)C(=O)Nc1ccc3c(c1)OCO3)O2 | 6 | -10% | 14% | 11% | 24% | -1%
O=C(OCc1cc(=O)n2nc(C3CCCCC3)sc2n1)c1ccc(F)cc1 | / | / | -3% | / | / | -28%
COc1ccc(NC(=S)Nc2cc(C)[nH]n2)cc1Cl | ? | 7% | ? | 21% | ? | 18µM*
CCOc1ccccc1CN(CCc1ccc2c(c1)OCO2)Cc1ccccn1 | -10 | ? | ? | -25% | ? | 16µM*
COc1ccc(-c2nnc(NC(=O)c3ccc([N+](=O)[O-])o3)o2)c(OC)c1 | -19 | -2% | ? | -1% | -4% | 18µM*
COc1ccc(NCC(=O)Nc2ccc(C#N)cc2)cc1Cl | ? | -7% | ? | -3% | 26µM* | ?
COC(=O)c1c(C)[nH]c(C)c1C(=O)c1ccccc1Cc1ccccc1 | 8 | -12% | 40µM* | -4% | / | 7.3µM*
CC(C)(CNC(=O)c1cc([N+](=O)[O-])ccc1N1CCC(Cc2ccccc2)CC1)N1CCOCC1 | -57* | -20% | ? | -17% | 21µM* | ?
CC(=O)c1ccc(OCc2cc(C(=O)N(C)C3CCOC3)no2)cc1 (centres undefined) | 5 | 0% | -3% | -5% | 0% | 0%
O=C(COC(=O)c1cc(S(=O)(=O)NCc2ccccc2)ccc1O)c1cc2ccccc2o1 | 39 | 0% | -16% | 10% | 0% | -19%
CSc1ccccc1NC(=O)C1CCCN(S(C)(=O)=O)C1 (centres undefined) | -5 | ? | 6% | 17% | 0% | 7%
COc1ccc(-c2cc(CNc3nc4cc(-c5ccccc5C)sc4c(=O)n3C)on2)cc1 | -24 | -3% | 16µM* | -1% | / | 21µM*
Cc1ccc2c(CC(=O)NCC3(N4CCOCC4)CCCCC3)coc2c1C | 1 | -3% | ? | -5%[9.24 µM] | -27% | ?
Cc1cccc(C2=NN(c3ccccc3)[C@H](CO)[C@H]2c2ccc(Cl)cc2)c1 | 24 | ? | ? | ? | 3% | ?
O=C(Cc1ccccc1)Nc1c(C(=O)N2CCN(c3ccc(F)cc3)CC2)oc2ccccc12 | / | / | 16µM* | / | / | 26µM*

Compound activity (PubChem BioAssay)
